Reference: the supplement of paper PMC11732987, “Enantioselective OTUD7B fragment discovery through chemoproteomics screening and high-throughput optimisation” (Communications Chemistry, 2025)

Columns and labels:
Experiment in all cases: log2 ratio of Biotin-Ahx-Ub-VS probe labelling (fragment/DMSO); higher = less target engagement (more negative = stronger competition), active = hit call of the paper (q ≤ 0.05, log2 ratio ≤ -1)
Settings in all cases: compound concentration: 200 uM; treatment time: 3 h
USP16 = USP16 (UniProt Q9Y5T5)
Outline: (§1)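 Labelled DUBs from HEK293T lysate were NeutrAvidin-enriched, digested with LysC and trypsin, and run by diaPASEF LC-MS/MS. Before that, each 495 µg sample in Tris/CHAPS/IGEPAL buffer with protease inhibitors was treated in triplicate with fragment at 200 µM or vehicle for 3 h, then with Biotin-Ahx-Ub-VS at 0.5 µM final for 1 h. Values are average log2 ratios of fragment over vehicle by unpaired t-test, based on global-median-normalised Spectronaut label-free quantities from proteins with ≥2 unique peptides.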

USP19 = molecular target: T1, USP19 (UniProt O94966)
T1 sequence (whole entry): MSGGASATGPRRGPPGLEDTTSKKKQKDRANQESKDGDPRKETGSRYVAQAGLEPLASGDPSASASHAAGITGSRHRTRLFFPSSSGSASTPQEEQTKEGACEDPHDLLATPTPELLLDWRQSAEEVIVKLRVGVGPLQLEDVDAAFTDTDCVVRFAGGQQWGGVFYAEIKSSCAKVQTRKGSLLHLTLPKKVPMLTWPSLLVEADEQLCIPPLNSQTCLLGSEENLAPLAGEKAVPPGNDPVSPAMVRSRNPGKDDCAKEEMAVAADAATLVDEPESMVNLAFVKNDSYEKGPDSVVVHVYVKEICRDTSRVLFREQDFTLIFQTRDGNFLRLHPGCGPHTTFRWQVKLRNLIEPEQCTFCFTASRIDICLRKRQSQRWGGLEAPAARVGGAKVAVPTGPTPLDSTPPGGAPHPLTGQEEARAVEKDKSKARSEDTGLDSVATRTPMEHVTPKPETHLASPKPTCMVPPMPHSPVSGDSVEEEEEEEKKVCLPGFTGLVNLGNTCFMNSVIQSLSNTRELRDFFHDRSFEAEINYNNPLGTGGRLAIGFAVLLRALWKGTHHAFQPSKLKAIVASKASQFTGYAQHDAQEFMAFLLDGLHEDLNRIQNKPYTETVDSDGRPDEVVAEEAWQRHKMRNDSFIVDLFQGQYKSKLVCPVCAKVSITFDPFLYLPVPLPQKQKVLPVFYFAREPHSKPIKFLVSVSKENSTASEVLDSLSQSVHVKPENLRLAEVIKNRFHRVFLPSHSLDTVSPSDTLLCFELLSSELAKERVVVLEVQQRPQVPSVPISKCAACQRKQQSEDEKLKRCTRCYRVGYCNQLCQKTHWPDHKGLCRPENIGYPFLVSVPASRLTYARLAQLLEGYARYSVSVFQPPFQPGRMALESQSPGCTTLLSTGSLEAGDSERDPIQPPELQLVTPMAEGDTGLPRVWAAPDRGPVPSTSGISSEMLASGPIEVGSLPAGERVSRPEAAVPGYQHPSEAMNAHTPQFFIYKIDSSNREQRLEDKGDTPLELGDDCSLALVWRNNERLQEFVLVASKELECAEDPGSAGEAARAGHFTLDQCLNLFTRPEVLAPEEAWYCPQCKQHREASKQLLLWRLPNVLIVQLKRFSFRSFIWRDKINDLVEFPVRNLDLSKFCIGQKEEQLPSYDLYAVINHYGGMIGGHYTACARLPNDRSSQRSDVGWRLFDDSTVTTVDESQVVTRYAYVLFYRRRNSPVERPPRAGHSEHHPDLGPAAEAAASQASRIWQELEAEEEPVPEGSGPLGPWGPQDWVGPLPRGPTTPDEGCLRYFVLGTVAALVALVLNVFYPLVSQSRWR
Outline: as §1

USP24 = USP24 (UniProt Q9UPU5)
Outline: as §1

USP25 = molecular target: T2, USP25 (UniProt Q9UHP3)
T2 sequence (whole entry): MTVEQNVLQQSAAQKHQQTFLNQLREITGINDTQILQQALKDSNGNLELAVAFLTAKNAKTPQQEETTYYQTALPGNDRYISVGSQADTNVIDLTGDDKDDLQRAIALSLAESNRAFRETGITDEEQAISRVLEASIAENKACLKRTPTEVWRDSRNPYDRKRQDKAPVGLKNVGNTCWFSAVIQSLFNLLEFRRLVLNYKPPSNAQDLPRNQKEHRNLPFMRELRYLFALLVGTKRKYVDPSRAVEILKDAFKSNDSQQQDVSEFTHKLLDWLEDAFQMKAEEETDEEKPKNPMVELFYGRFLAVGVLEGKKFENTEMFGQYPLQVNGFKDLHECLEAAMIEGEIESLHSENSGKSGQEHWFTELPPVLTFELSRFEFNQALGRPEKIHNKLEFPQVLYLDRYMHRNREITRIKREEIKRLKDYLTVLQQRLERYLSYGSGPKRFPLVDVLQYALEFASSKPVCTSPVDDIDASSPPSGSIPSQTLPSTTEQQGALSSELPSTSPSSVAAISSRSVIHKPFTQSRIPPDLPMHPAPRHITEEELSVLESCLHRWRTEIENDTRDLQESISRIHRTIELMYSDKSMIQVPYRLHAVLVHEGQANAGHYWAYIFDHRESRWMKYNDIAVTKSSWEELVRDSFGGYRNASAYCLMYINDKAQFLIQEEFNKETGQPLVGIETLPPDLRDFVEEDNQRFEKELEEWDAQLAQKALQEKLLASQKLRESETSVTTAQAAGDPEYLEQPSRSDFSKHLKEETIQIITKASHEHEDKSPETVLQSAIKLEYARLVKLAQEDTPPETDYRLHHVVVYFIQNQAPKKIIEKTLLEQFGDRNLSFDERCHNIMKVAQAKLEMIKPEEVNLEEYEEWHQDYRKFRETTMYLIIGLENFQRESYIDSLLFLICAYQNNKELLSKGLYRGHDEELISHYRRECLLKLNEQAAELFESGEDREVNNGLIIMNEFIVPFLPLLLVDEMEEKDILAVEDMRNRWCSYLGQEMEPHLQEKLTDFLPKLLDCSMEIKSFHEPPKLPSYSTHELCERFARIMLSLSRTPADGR
Outline: as §1

USP28 = molecular target: T3, USP28 (UniProt Q96RU2)
T3 sequence (whole entry): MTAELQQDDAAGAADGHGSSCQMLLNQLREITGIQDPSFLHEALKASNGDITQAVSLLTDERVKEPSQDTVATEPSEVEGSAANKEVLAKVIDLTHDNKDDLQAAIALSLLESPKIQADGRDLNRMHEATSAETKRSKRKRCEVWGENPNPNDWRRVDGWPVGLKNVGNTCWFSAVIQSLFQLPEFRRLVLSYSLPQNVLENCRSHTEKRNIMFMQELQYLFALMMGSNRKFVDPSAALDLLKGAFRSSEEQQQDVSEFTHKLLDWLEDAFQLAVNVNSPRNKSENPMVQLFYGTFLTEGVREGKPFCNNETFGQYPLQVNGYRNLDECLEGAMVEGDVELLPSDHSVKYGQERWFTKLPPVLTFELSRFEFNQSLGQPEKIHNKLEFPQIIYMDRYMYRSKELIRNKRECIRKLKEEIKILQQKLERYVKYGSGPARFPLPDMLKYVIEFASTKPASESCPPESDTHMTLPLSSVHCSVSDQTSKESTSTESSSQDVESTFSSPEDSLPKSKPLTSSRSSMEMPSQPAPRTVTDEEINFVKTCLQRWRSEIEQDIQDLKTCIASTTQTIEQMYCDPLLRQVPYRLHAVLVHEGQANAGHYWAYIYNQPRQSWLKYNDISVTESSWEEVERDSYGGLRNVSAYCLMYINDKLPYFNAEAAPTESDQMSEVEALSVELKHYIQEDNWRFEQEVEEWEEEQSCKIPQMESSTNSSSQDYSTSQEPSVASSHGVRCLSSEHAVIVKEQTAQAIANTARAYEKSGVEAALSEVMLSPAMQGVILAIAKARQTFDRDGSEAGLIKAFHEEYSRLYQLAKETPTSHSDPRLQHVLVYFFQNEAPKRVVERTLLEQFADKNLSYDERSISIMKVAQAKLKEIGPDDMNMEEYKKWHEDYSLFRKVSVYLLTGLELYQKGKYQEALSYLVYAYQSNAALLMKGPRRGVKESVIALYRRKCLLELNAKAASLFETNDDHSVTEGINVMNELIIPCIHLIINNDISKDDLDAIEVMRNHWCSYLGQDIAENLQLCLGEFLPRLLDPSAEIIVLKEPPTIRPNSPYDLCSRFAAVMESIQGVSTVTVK
Outline: as §1

Measured: log2 ratio of Biotin-Ahx-Ub-VS probe labelling

Sequence of USP24 (Q9UPU5 whole entry): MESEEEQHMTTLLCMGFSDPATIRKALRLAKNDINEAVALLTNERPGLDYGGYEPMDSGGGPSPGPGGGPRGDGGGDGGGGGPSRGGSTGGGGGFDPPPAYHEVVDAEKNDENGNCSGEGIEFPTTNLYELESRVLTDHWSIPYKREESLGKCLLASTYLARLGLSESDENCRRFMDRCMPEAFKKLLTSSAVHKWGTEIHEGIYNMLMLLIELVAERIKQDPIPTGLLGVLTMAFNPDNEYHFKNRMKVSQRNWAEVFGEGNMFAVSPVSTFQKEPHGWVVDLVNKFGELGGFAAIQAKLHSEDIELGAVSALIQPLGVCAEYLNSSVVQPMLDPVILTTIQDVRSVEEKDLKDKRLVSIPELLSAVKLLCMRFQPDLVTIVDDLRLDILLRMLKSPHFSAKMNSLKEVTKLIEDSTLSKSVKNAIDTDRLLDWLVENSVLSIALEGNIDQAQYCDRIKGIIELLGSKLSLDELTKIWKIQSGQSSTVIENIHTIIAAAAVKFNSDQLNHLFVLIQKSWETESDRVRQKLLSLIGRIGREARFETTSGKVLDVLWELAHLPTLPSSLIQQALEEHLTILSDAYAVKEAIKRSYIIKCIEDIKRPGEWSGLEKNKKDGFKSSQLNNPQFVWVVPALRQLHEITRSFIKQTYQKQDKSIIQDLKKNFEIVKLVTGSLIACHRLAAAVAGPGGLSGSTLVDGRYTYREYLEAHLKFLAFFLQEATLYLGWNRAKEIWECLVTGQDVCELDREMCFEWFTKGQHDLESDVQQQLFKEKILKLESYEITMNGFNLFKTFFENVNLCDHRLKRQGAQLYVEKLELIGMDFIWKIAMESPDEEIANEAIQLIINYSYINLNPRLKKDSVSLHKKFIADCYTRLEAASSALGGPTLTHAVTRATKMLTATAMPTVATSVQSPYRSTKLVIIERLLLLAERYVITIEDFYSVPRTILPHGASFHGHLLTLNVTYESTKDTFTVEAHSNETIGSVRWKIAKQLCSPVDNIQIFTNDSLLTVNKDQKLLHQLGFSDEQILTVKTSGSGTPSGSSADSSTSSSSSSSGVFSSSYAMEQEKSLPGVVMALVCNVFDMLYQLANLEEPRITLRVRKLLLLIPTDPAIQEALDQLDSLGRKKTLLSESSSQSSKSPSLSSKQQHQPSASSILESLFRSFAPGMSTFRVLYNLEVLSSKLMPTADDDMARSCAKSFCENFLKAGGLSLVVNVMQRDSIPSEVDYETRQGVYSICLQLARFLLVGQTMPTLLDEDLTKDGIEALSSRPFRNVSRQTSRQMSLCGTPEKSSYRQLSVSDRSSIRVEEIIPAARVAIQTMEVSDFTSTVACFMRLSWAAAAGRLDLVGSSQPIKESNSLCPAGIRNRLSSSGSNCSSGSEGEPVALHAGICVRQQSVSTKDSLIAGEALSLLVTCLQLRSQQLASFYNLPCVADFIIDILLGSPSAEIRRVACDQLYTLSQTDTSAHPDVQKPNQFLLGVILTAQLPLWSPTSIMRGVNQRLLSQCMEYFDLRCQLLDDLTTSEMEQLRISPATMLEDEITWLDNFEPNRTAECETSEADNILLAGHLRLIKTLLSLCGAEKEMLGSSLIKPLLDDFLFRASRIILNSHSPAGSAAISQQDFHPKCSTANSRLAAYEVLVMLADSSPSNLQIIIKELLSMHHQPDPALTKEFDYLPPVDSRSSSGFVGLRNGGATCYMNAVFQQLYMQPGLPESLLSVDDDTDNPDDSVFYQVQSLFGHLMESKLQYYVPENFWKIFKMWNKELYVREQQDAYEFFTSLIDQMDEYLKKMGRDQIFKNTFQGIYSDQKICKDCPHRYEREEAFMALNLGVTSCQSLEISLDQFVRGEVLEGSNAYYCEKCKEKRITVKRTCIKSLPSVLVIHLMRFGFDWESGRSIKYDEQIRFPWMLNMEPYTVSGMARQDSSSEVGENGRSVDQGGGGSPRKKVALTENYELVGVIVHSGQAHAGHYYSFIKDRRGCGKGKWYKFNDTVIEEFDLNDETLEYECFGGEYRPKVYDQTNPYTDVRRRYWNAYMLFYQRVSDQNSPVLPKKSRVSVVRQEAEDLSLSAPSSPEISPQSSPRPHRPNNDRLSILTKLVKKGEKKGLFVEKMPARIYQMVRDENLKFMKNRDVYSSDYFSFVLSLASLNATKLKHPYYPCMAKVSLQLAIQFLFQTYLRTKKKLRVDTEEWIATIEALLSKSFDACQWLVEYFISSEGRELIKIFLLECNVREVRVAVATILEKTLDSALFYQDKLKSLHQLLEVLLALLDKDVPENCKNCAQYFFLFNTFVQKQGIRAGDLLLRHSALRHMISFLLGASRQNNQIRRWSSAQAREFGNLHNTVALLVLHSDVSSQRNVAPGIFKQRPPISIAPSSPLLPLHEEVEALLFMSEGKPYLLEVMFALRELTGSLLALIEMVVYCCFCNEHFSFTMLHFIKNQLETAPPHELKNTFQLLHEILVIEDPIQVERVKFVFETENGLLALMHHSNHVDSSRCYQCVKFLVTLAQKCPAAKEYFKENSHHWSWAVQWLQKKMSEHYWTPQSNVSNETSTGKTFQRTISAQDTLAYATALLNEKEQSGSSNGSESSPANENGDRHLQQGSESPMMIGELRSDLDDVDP
Sequence of USP16 (Q9Y5T5 whole entry, looked up, the tested form may be a part): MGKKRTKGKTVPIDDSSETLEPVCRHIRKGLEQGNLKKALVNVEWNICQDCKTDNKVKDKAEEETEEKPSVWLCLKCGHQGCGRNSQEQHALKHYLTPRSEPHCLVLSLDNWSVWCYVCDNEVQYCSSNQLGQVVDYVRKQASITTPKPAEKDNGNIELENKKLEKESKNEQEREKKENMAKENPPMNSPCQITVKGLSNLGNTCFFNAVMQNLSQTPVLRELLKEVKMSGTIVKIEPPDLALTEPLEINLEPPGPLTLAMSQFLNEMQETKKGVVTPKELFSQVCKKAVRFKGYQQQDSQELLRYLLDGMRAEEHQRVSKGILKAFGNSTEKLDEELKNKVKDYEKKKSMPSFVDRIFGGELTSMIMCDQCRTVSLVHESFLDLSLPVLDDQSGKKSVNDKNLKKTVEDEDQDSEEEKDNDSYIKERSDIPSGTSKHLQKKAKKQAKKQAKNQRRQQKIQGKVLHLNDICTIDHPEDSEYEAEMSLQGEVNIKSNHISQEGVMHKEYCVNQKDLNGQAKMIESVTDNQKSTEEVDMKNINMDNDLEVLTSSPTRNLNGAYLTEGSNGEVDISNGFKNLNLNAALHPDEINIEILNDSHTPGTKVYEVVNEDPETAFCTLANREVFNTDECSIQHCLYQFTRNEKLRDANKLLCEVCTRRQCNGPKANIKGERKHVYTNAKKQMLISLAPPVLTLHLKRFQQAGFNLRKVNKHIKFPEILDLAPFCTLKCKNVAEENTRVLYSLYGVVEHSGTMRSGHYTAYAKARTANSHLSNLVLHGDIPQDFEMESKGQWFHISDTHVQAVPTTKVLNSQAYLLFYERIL

Cl.O=C(CCl)N1CCc2ncncc2C1
inactive: USP16 -0.106 | USP19 -0.554 | USP24 -0.491 | USP25 -0.276 | USP28 -0.582
